This is a sample that favours compounds with a hit; in the whole collection about 5.1% have one here.
S1P3 antag: S1P3 receptor antagonists, primary screen, cell-based; CHO S1P3 NFAT-BLA reporter, FRET fluorescence, antagonist mode; inhibition, % at 4.98 µM; 0.27% of 170,000 active;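 active = inhibition above the plate cutoff, the mean inhibition of test wells on that plate plus 3 SD, cut at about 28% in these data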;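 note: cells challenged with S1P at its EC80 of 0.8 µM; blue over green emission ratio from cleaved BLA substrate after 4 h stimulation; 0% = S1P-stimulated wells and 100% = unstimulated DMSO-only wells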
ROMK primary: ROMK potassium channel modulators, primary screen, cell-based, thallium flux, MLSMR library. ATP-sensitive inward rectifier potassium channel 1 (Homo sapiens), P48048. Tet-inducible ROMK, thallium flux fluorescence; actives lie on both sides. B-score at 10 µM. 2% of 130,000 active;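 active = signal ratio slope over the read window, or its plate-corrected B-score, at least 3 SD from the plate mean, either direction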;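 note: B-score of the F/F0 ratio slope over 7 to 12 s after thallium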
Target sequence (P48048 whole entry, looked up): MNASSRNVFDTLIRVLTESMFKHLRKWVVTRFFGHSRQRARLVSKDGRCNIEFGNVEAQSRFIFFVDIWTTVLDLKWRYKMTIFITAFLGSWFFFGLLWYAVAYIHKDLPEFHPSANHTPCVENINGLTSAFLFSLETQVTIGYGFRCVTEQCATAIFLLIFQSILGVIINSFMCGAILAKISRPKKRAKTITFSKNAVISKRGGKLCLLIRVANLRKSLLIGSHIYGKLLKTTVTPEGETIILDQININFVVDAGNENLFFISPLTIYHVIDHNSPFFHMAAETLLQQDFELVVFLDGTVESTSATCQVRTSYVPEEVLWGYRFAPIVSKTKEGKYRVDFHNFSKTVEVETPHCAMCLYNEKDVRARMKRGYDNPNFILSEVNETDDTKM
S1P4 agonist: S1P4 receptor agonists, primary screen, cell-based; Sphingosine 1-phosphate receptor 4 (Homo sapiens), O95977; S1P4-expressing cell line, agonist reporter assay; activation, % at 4.98 µM; 0.35% of 220,000 active; AID 1509, 2009; in the data active = activation above about 11%;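 note: 0% = DMSO vehicle and 100% = reference agonist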
RAM network inh: inhibitors of the yeast RAM network, primary screen, dse1pr::URA3 reporter, 5-FOA selection; S. cerevisiae dse1pr::URA3 reporter, 5-FOA growth OD615, 2 d; analog-sensitive cbk1-as2 kinase mutant strain; inhibition, % at 50 µM; 1.8% of 190,000 active; AID 868, 2007;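 active = inhibition above a set limit, 3 SD over mean compound inhibition, cut at about 8.4% in these data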;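 note: 0% = DMSO-only wells with no growth and 100% = 10 µM 1-NA-PP1 full growth; inhibition rescues growth on 5-FOA so higher OD means more RAM inhibition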
Cl transport mod: KCC2 cotransporter modulators, thallium flux, primary screen, cell-based, HEK293 KCC2, FluoZin-2 fluorescence, MLSMR. B-score of Tl+ flux slope (higher = more flux/activation; lower = inhibition) at 10 µM. Solute carrier family 12 member 5 (Homo sapiens), Q9H2X9. 2.2% of 190,000 active. KCC2 cells, thallium flux FluoZin-2 fluorescence;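 active = thallium flux slope and its plate-corrected score both differing from the plate sample mean at a set confidence after two filtering rounds, in either direction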;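 note: slope of fluorescence scaled to starting intensity during 10 to 20 s after thallium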
S1P4 antag: S1P4 receptor antagonists, primary screen, cell-based. Sphingosine 1-phosphate receptor 4 (Homo sapiens), O95977. S1P4-expressing cells, antagonist mode, reporter read-out. inhibition, % at 4.98 µM. 0.26% of 220,000 active. AID 1510, 2009; in the data active = inhibition above about 29%;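 note: 0% = wells stimulated with agonist and 100% = vehicle wells without agonist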
S1P4 antag conf: S1P4 receptor antagonists, human, confirmation, cell-based; 71% of 520 active; inhibition, % at 4.98 µM; shares compounds with S1P4 antag; AID 1524, 2009; S1P4-expressing cell line, antagonist mode, reporter read-out; in the data active = inhibition above about 30%
S1P1 antagonist: S1P1 receptor antagonists, human, counter-screen for S1P4 antagonist project, cell-based; inhibition, % at 4.98 µM; AID 1564, 2009; shares compounds with S1P4 antag; 37% of 520 active; cell-based S1P1 antagonist counterscreen, inhibition; in the data active = inhibition above about 40%;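 note: receptor stimulated with S1P near its EC80; 0% = agonist stimulated wells and 100% = vehicle only wells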
ROMK hit retest: ROMK channel modulator hit retest, confirmation, cell-based, thallium flux, duplicate, resupplied hits; shares compounds with ROMK primary; fluorescence ratio; active compounds read low; normalized thallium flux (F/F0 slope) at 10 µM; 54% of 3,000 active; AID 1917, 2009;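 active = Flux at 10 µM at least 3 SD below or above vehicle control mean in one or both replicates; inconclusive = no clear call, values can overlap the other calls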
The depositor's hits bear a star; i = inactive; ? = inconclusive; / = not tested or not shown.

SMILES	S1P3 antag	ROMK primary	S1P4 agonist	RAM network inh	Cl transport mod	S1P4 antag	S1P4 antag conf	S1P1 antagonist	others
N#Cc1ccccc1NC(=O)c1ccc2c(Cl)c3c(nc2c1)CCCC3	6.3	/	-0.5	1.2	-0.865	-16.9	/	/
O=C(NCc1ccccc1)c1onc(CSc2ccccc2)c1C(=O)NCC1CC1	/	/	/	/	-2.6	/	/	/	ROMK hit retest=0.0728
O=C1Nc2ccccc2/C1=C/C(=O)c1cccs1	/	-5.62*	0.1	-0.5	-0.929	37.9*	64.0*	46.8*	ROMK hit retest=0.0387*
CCc1nnc(N/N=C/c2c(C)[nH]c3ccccc23)n1N	11.4	1.71	-0.1	0.5	0.177	96.7*	3.7	2.7
CN1CCN(c2ccccc2NC(=O)c2cccc([N+](=O)[O-])c2)CC1	-9.5	-0.591	-0.2	0.5	0.00236	11.1	/	/
CCOCCCNc1nc2c(C)cccn2c(=O)c1/C=C1\SC(=S)N(CC(C)C)C1=O	/	/	-0.2	7.5	-0.654	0.1	/	/
CC(C)(C)c1ccc(OCc2ccc(C(=O)N/N=C/c3ccc(O)c(O)c3)cc2)cc1	8.2	0.128	0.4	2.3	-0.0347	33.4*	63.4*	27.1
N/C(=N/OC(=O)c1ccccc1Cl)c1ncc([N+](=O)[O-])s1	9.7	1.35	1.1	/	-0.592	33.7*	27.7	38.3
CC(C)c1ccc(CNc2c([N+](=O)[O-])c(=O)oc3ccccc23)cc1	-28.6	-0.198	-0.3	4.6	0.547	32.1*	-3.4	-8.7
CSc1ccccc1C(=O)C1CCCN(Cc2cnn(-c3ccccc3)c2)C1 (stereo not given)	-10.7	-0.592	-0.6	-0.7	0.0297	-12.8	/	/
O=S(=O)(c1ccccc1)n1ccc2cccnc21	/	/	0.8	1.1	0.534	1.1	/	/
CC1CCN(CCCn2c(=S)[nH]c3c(sc4ccc([N+](=O)[O-])cc43)c2=O)CC1	-14.4	0.103	-1.3	2.9	0.331	-19.0	/	/
CCOC(=O)CN1C(=O)C(Sc2n[nH]c(-c3ccc(O)cc3)n2)CCc2ccccc21 (stereo not given)	/	-0.587	-0.5	0.5	-0.501	-1.7	/	/
COc1ccc(S(=O)(=O)NCCC(C)C)cc1C	/	-1.55	-4.6	3.6	1.45	11.2	/	/
O=[N+]([O-])c1ccc(N=Nc2c(Cl)cc(O)cc2Cl)cc1	2.9	-8.77*	0.6	/	7.5*	30.9*	67.3*	18.4
CCC(NC(=O)Nc1nnc(C(F)(F)F)s1)(C(F)(F)F)C(F)(F)F	/	-5.85*	-0.3	0.4	/	37.7*	51.2*	7.0	ROMK hit retest=0.062*
COc1ccc(CNC(=O)CN(c2ccccc2)S(=O)(=O)c2ccccc2[N+](=O)[O-])cc1	-21.0	-0.815	1.3	2.5	-2.09	-17.0	/	/
COc1ccc(S(=O)(=O)N2CCC[C@H]2C(=O)NC2=NCCS2)cc1	/	/	-0.4	-0.4	0.218	-7.3	/	/	ROMK hit retest=0.0708
Cc1cc(NC(=O)c2ccccc2-c2ccccc2)ccc1Br	-0.9	0.318	-0.9	6.4	-1.03	37.0*	31.6*	13.8
O=C(NC(Cc1ccccc1)C(=O)O)/C(=C/c1ccccc1)NC(=O)c1ccccc1 (stereo not given)	-2.1	/	1.0	0.0	0.0308	45.0*	16.2	2.1
COc1cc(NC(=O)c2cc(CC(C)C)on2)c(OC)cc1Cl	-5.8	/	0.6	4.2	-0.312	32.9*	23.1	12.3
COCCOC(=O)c1c(NC(=O)CN2CCOCC2)sc(C(N)=O)c1C	12.5	/	-0.9	1.2	-0.48	-19.8	/	/
CS(=O)(=O)c1nc(-c2ccccc2)cc(C(F)(F)F)n1	/	/	0.1	-1.6	-2.15	39.9*	115.6*	18.0
CCOc1ccc2oc(-c3ccccc3)c(C(=O)N3CCN(C)CC3)c2c1	2.5	/	0.5	1.5	-0.888	2.0	/	/	ROMK hit retest=?
COc1ccc(NC(=O)CN(C)C2CCCCC2)cc1Cl	-3.6	/	1.1	/	-0.71	11.8	/	/
SMILES	S1P3 antag	ROMK primary	S1P4 agonist	RAM network inh	Cl transport mod	S1P4 antag	S1P4 antag conf	S1P1 antagonist	others
CSC1=N/C(=C\c2ccccc2Cl)C(=O)N1N(C)C	-0.2	/	0.9	/	0.444	-3.0	/	/
COCc1cc(=O)[nH]c(SCCS(=O)(=O)c2ccc(Cl)cc2Cl)n1	17.3	/	0.0	/	0.38	7.1	/	/
CCNC(=O)NC(=O)C(C)OC(=O)C1CCN(S(=O)(=O)c2ccccc2C(=O)OC)CC1 (stereo not given)	-16.9	-0.716	0.6	1.5	-0.94	-8.8	/	/
OC(COc1ccc(CNCCc2ccc(C(F)(F)F)cc2)cc1)CN1CCCCC1 (stereo not given)	-26.0	-1.76	-2.0	1.4	0.656	30.4*	41.1*	28.4
Cn1c2c(c(=O)n(C)c1=O)C(C(F)(F)F)(C(F)(F)F)N=C(c1ccc(Cl)cc1)N2	/	/	0.8	-0.3	/	51.4*	21.4	-19.2
Cc1ccc(C)c(OCC(=O)Nc2ccc3c(c2)OCO3)c1C	7.8	1.04	-0.2	1.7	-1.55	30.1*	1.6	6.4
O=C(Nc1nnc(-c2ccc3c(c2)CCCC3)o1)c1ccccc1	/	/	2.2	0.5	78.7*	30.9*	102.1*	95.7*
O=C(Cn1ncc(Cl)c(Cl)c1=O)N1CCc2ccccc21	-15.6	-3.35*	-5.1	5.0	/	78.9*	118.1*	94.3*	ROMK hit retest=?
Cn1cncc1C(=O)c1ccccc1	-9.9	/	-0.8	/	1.03	4.0	/	/
COc1ccc(S(=O)(=O)n2nc(OC(C)=O)cc2N)cc1	6.6	/	0.2	0.0	-0.522	-6.0	/	/
Cc1ccc(CNC(=O)CSc2c3c(nc4ccc(Cl)cc24)CCCC3)o1	/	-2.53*	-1.3	4.2	4.79*	35.0*	29.1*	6.8
FC(F)(F)c1ccc(C2Nc3cccc4cccc(c34)N2)cc1	-29.2	1.3	1.2	3.9	/	7.5	/	/
O=C(NCc1cccnc1)/C(=C\c1ccc(-c2ccc(Cl)c(Cl)c2)o1)S(=O)(=O)c1ccccc1	10.0	-5.07*	-0.9	-1.5	-0.694	57.9*	108.0*	48.4*	ROMK hit retest=0.0562*
COc1cccc(-n2nnnc2S(C)(=O)=O)c1	/	-3.52*	0.2	-0.8	/	42.0*	110.3*	17.0	ROMK hit retest=0.0626*
CN(C)CC(CCC(CN(C)C)C(=O)c1ccccc1)C(=O)c1ccccc1 (stereo not given)	8.4	-3.22*	-0.4	/	1.13	41.3*	110.5*	39.3	ROMK hit retest=0.0442*
